According to PubChem BioAssay AID1159580 (chemical genetic matrix, 2015):
Hit rate of the full screen: of about 5,500 compounds, about 2,000 (36%) were called active. About 18% were inconclusive and are not listed. Cut-off read from the data, not from the text of the source: active = normalized growth mostly below about 0.91 (no sharp cut-off); inconclusive = no clear call, values can overlap the other calls; inactive = mostly above about 0.92. This is one part of the list.

Assay: chemical genetic growth profiling, strain panel (AID 1159580);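 note: tested at 20 µM; growth read once vehicle control cultures reached saturation at 30 °C; 1 = growth at the plate median or of vehicle wells; lower values mean less growth of the strain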
Settings: growth OD

Measured: normalized growth

CCC[C@H](N[C@@H](C)C(=O)N1[C@H](C(=O)O)C[C@@H]2CCCC[C@@H]21)C(=O)OCC
inactive: S. cerevisiae deletion strains, locus YJR075W, strain HOC1, hits give low values 1.02 | S. cerevisiae deletion strains, locus YKL009W, strain mrt4, hits give low values 1.02 | S. cerevisiae deletion strains, locus YKL068W, hits give low values 1.03 | S. cerevisiae deletion strains, locus YKL085W, strain MDH1 (second series), hits give low values 1.01 | S. cerevisiae deletion strains, locus YKL085W, strain MDH1, hits give low values 1.01 | S. cerevisiae deletion strains, locus YKL160W, strain elf1, hits give low values 1.02 | S. cerevisiae deletion strains, locus YKL190W, strain CNB1, hits give low values 1.02 | S. cerevisiae deletion strains, locus YKR001C, strain vps1, hits give low values 1.03 | S. cerevisiae deletion strains, locus YKR026C, strain gcn3, hits give low values 1.02 | S. cerevisiae deletion strains, locus YKR091W, strain srl3, hits give low values 1.02 | S. cerevisiae deletion strains, locus YLL001W, strain dnm1, hits give low values 1.02 | S. cerevisiae deletion strains, locus YLL026W, hits give low values 1.01 | S. cerevisiae deletion strains, locus YLL041C, strain sdh2, hits give low values 1.01 | S. cerevisiae deletion strains, locus YLR027C, strain aat2, hits give low values 1.01 | S. cerevisiae deletion strains, locus YLR039C, strain RIC1, hits give low values 1.03 | S. cerevisiae deletion strains, locus YLR058C, strain SHM2, hits give low values 1.01 | S. cerevisiae deletion strains, locus YLR102C, strain apc9, hits give low values 1.02 | S. cerevisiae deletion strains, locus YLR113W, strain HOG1, hits give low values 0.988 | S. cerevisiae deletion strains, locus YLR221C, strain rsa3, hits give low values 1.01 | S. cerevisiae deletion strains, locus YLR258W, strain gsy2, hits give low values 1.02 | S. cerevisiae deletion strains, locus YLR262C, strain YPT6 (second series), hits give low values 1.03 | S. cerevisiae deletion strains, locus YLR262C, strain YPT6, hits give low values 1.04 | S. cerevisiae deletion strains, locus YLR268W, strain sec22, hits give low values 1.02 | S. cerevisiae deletion strains, locus YLR320W, strain mms22, hits give low values 1.01 | S. cerevisiae deletion strains, locus YLR330W, strain CHS5, hits give low values 1.01 | S. cerevisiae deletion strains, locus YLR342W, strain FKS1 (second series), hits give low values 1.02 | S. cerevisiae deletion strains, locus YLR342W, strain FKS1, hits give low values 1.03 | S. cerevisiae deletion strains, locus YLR357W, strain rsc2, hits give low values 0.998 | S. cerevisiae deletion strains, locus YLR370C, strain arc18, hits give low values 1.01 | S. cerevisiae deletion strains, locus YLR371W, strain rom2, hits give low values 1.01 | S. cerevisiae deletion strains, locus YLR384C, strain iki3, hits give low values 1.01 | S. cerevisiae deletion strains, locus YLR418C, strain cdc73, hits give low values 1.01 | S. cerevisiae deletion strains, locus YML016C, strain PPZ1, hits give low values 1.01 | S. cerevisiae deletion strains, locus YML032C, strain rad52, hits give low values 1.02 | S. cerevisiae deletion strains, locus YML120C, strain ndi1, hits give low values 1.02 | S. cerevisiae deletion strains, locus YML124C, strain tub3, hits give low values 1.02 | S. cerevisiae deletion strains, locus YMR058W, strain fet3, hits give low values 1.02 | S. cerevisiae deletion strains, locus YMR078C, strain ctf18, hits give low values 1.03 | S. cerevisiae deletion strains, locus YMR125W, strain sto1, hits give low values 0.994 | S. cerevisiae deletion strains, locus YMR129W, hits give low values 1.02 | S. cerevisiae deletion strains, locus YMR205C, strain PFK2, hits give low values 1.02 | S. cerevisiae deletion strains, locus YMR223W, strain ubp8, hits give low values 1.03 | S. cerevisiae deletion strains, locus YMR231W, strain pep5, hits give low values 1.02 | S. cerevisiae deletion strains, locus YMR263W, strain SAP30, hits give low values 1.01 | S. cerevisiae deletion strains, locus YMR307W, strain GAS1, hits give low values 0.976 | S. cerevisiae deletion strains, locus YNL067W, strain RPL9B, hits give low values 1.01 | S. cerevisiae deletion strains, locus YNL071W, strain lat1, hits give low values 1.01 | S. cerevisiae deletion strains, locus YNL128W, strain TEP1, hits give low values 1.01 | S. cerevisiae deletion strains, locus YNL153C, strain GIM3, hits give low values 1 | S. cerevisiae deletion strains, locus YNL183C, strain NPR1, hits give low values 0.963 | S. cerevisiae deletion strains, locus YNL209W, strain ssb2, hits give low values 1.01 | S. cerevisiae deletion strains, locus YNL233W, strain BNI4, hits give low values 0.996 | S. cerevisiae deletion strains, locus YNL248C, strain rpa49, hits give low values 1.01 | S. cerevisiae deletion strains, locus YNL250W, strain rad50, hits give low values 1.02 | S. cerevisiae deletion strains, locus YNL271C, strain bni1, hits give low values 1.02 | S. cerevisiae deletion strains, locus YNL298W, strain CLA4, hits give low values 1.01 | S. cerevisiae deletion strains, locus YNL307C, strain MCK1, hits give low values 1.03 | S. cerevisiae deletion strains, locus YNL322C, strain KRE1 (second series), hits give low values 1.02 | S. cerevisiae deletion strains, locus YNL322C, strain KRE1, hits give low values 1.01 | S. cerevisiae deletion strains, locus YNR049C, strain mso1, hits give low values 1.02 | S. cerevisiae deletion strains, locus YNR052C, strain pop2, hits give low values 1.02 | S. cerevisiae deletion strains, locus YOL006C, strain TOP1, hits give low values 1.04 | S. cerevisiae deletion strains, locus YOL012C, strain htz1 0.981 | S. cerevisiae deletion strains, locus YOL147C, strain pex11, hits give low values 1.02 | S. cerevisiae deletion strains, locus YOR001W, strain rrp6, hits give low values 1.03 | S. cerevisiae deletion strains, locus YOR061W, strain CKA2, hits give low values 1.01 | S. cerevisiae deletion strains, locus YOR069W, strain VPS5, hits give low values 1 | S. cerevisiae deletion strains, locus YOR070C, strain gyp1, hits give low values 1.02 | S. cerevisiae deletion strains, locus YOR080W, strain dia2, hits give low values 1.03 | S. cerevisiae deletion strains, locus YOR083W, strain WHI5, hits give low values 1.02 | S. cerevisiae deletion strains, locus YOR106W, strain vam3, hits give low values 1.04 | S. cerevisiae deletion strains, locus YOR136W, strain idh2, hits give low values 1.02 | S. cerevisiae deletion strains, locus YOR144C, strain elg1, hits give low values 1.02 | S. cerevisiae deletion strains, locus YOR184W, strain ser1, hits give low values 1.03 | S. cerevisiae deletion strains, locus YOR231W, strain MKK1, hits give low values 0.999 | S. cerevisiae deletion strains, locus YOR265W, strain rbl2, hits give low values 1.01 | S. cerevisiae deletion strains, locus YOR270C, strain vph1, hits give low values 1.05 | S. cerevisiae deletion strains, locus YOR290C, strain snf2, hits give low values 1 | S. cerevisiae deletion strains, locus YOR316C, strain cot1, hits give low values 1.02 | S. cerevisiae deletion strains, locus YPL051W, strain arl3, hits give low values 1.02 | S. cerevisiae deletion strains, locus YPL055C, strain LGE1, hits give low values 1.01 | S. cerevisiae deletion strains, locus YPL078C, strain atp4, hits give low values 1.03 | S. cerevisiae deletion strains, locus YPL106C, strain sse1, hits give low values 1.02 | S. cerevisiae deletion strains, locus YPL240C, strain hsp82, hits give low values 1.02 | S. cerevisiae deletion strains, locus YPL241C, strain CIN2, hits give low values 1.03 | S. cerevisiae deletion strains, locus YPL256C, strain CLN2, hits give low values 1 | S. cerevisiae deletion strains, locus YPR119W, strain clb2, hits give low values 1.03 | S. cerevisiae deletion strains, locus YPR141C, strain kar3, hits give low values 1.02 | S. cerevisiae deletion strains, locus YPR163C, strain tif3, hits give low values 1.02 | S. cerevisiae deletion strains, locus YPR167C, strain met16, hits give low values 1.01 | S. cerevisiae deletion strains, strain wtn01, hits give low values 1.01 | S. cerevisiae strains, strain wild type, hits give low values 1.01
